# Screens from PubChem.
# ASM inhibitor: blocks human secretory acid sphingomyelinase. P17405. placental ASM, HMU-PC fluorogenic substrate, 60 min. Potency, µM (series often up to 57.5 µM), without a hit: top-dose activity change, negative = inhibition, most hits filed as inhibitors. actives 0.006% (n = 340,000); also: potency is read from the fitted curve at half-maximal effect
# Target sequence (P17405 47-631 limits assumed): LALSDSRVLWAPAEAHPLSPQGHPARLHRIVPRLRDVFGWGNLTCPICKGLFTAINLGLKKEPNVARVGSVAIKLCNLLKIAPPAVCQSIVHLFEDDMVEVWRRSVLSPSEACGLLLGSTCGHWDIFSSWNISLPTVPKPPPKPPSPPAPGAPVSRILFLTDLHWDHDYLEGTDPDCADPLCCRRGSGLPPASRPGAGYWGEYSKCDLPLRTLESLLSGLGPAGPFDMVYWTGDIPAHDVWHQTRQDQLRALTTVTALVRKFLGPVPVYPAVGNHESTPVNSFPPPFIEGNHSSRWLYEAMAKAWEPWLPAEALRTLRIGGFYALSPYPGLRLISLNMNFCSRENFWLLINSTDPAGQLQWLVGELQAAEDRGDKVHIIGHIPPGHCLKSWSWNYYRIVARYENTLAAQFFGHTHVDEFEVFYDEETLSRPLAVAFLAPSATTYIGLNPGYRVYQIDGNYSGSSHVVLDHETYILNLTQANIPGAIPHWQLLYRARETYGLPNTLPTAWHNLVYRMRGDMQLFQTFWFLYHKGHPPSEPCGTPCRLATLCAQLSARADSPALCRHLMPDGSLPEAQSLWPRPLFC
#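 qHTS format. ASM enzyme prepared from human placenta hydrolyses the fluorogenic substrate HMU-PC0 (9 uM final) over 60 min at 37 °C after a 10 min compound preincubation.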
# DT40 TDP1 CPT: growth inhibition of DT40 Tdp1-/-;hTDP1 cells with camptothecin (screen for TDP1 inhibitors). chicken DT40 Tdp1-/-;hTDP1 cells + 20 nM CPT, ATP luminescence, 48 h. Potency, µM (highest dose often 46.2 µM), for the others: at the highest dose activity change, negative = growth inhibition, usual class: inhibitors. actives 12% (n = 420,000); also: potency is read from the fitted curve at half-maximal effect; % is scaled to controls: 0 for no effect and ±100 for the full control effect; nearly all actives have a fitted effect of over 55% in size
#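 Chicken DT40 Tdp1-/- cells stably complemented with human TDP1 were seeded at 400 cells/well in medium containing 20 nM camptothecin, exposed to pin-transferred compounds, and grown at 37 °C for at least 48 hr. Viability was read as ATP luminescence.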
# HepG2 viability: HepG2 cytotoxicity, counter-screen for TGF-b inhibitors; HepG2 CAGA-GFP viability, ATP luminescence, 18 h; Potency, µM (titrated, usually from 46.1 µM), inactives show top-dose activity change, negative = cytotoxicity, most hits filed as cytotoxic; actives 0.76% (n = 410,000); AID 588856; also: potency is read from the fitted curve at half-maximal effect
#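 CellTiter-Glo luminescence gave cytotoxicity after 18 hours at 37 degrees C. The cells were HepG2 CAGA-GFP in 1% FBS DMEM, stimulated with 500 pg/mL TGF-beta after compound addition. %Activity was normalised to no-cell wells (complete cell-killing) and DMSO (no toxicity), and curves were fitted and classified.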
# TDP1 cell noCPT: qHTS for Inhibitors of human tyrosyl-DNA phosphodiesterase 1 (TDP1): qHTS in cells in absence of CPT; DT40 Tdp1-/- hTDP1 cells, no CPT, ATP luminescence, 48 h; actives 15% (n = 420,000); Potency, µM (doses to about 46.2 µM), for inactives: top-dose activity change, negative = growth inhibition, hits mostly inhibitors; also: potency is read from the fitted curve at half-maximal effect; % is scaled to controls: 0 for no effect and ±100 for the full control effect; nearly all actives have a fitted effect of over 55% in size
#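 Chicken DT40 Tdp1-/- cells complemented with human TDP1, screened without camptothecin (DMSO vehicle only), 400 cells/well. Compounds pin-transferred, cells incubated at 37 °C for at least 48 hr. Growth read as ATP-dependent luminescence (CellTiter-Glo, 30 min at RT).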
# IL1B secr inh: inhibitors of inflammasome signaling (IL-1 beta secretion) | actives 4.7% (n = 360,000) | THP-1 LPS/ATP IL-1B secretion, AlphaLISA, 16 h; stronger effect = lower value | activity change, % at 57.5 µM; in the data active = activity change below about -50%; inconclusive = mostly about -30% to -49%; also: % is scaled to controls: 0 for no effect and ±100 for the full control effect
#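 Secreted IL-1B measured by AlphaLISA bead assay after 16 h compound exposure of THP-1 cells; compounds (final up to 57.5 uM) added 1 h before LPS (250 ng/mL) and ATP (1.25 mM) stimulation; lower signal means less secretion.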
# TGFb inhibitor: inhibitors of TGF-b signaling. HepG2 CAGA-GFP TGF-b/SMAD3 reporter, GFP fluorescence, 18 h; TGF-beta stimulated, 500 pg/mL final. Potency, µM (top dose mostly 46.1 µM), for the others: top-dose activity, negative = inhibition, hits mostly inhibitors. actives 1.2% (n = 410,000); also: potency is read from the fitted curve at half-maximal effect; % is scaled to controls: 0 for no effect and ±100 for the full control effect; nearly all actives have a fitted effect of over 65% in size
#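 Cell-based qHTS in HEPG2 carrying a CAGA-GFP Smad reporter; compounds added before 500 pg/mL final TGF-beta, 18 h incubation at 37 degrees C, GFP fluorescence quantified per cell by imaging cytometry.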
# * = called active by the depositor; i = inactive; u = inconclusive; x = not tested or not shown. Hits are enriched below; roughly 19% of the tested compounds scored in any of these assays. Unless noted, calls follow the shape of the dose curve; as a rule, active = well fitted curve in the direction sought with a large enough effect; inconclusive = small, poorly fitted or top-dose-only effect, or another doubt; inactive = no such curve, though single readings can be large; an effect the other way counts as inactive or inconclusive.
SMILES,ASM inhibitor,DT40 TDP1 CPT,HepG2 viability,TDP1 cell noCPT,IL1B secr inh,TGFb inhibitor
Cc1cccc(NC(=O)Cn2cc(C=O)c3ccccc32)c1,3.1%,u,-22.1%,u,63.4,u
O=C(COc1ccc(Cl)c(Cl)c1)NN1C(=O)C2C(C1=O)C1C=CC2C12CC2 (configuration not stated),-0.2%,-18.9%,4.5%,18.4µM*,-1.2,2.1%
COc1cc(C(=O)N/C(=C\c2cn(C)c3ccccc23)C(=O)NCCCn2ccnc2)cc(OC)c1OC,0.9%,5.2%,10.4%,9.5%,35.6,10.9%
COc1ccccc1N1C(=O)c2ccc(C(=O)Nc3ccc(C(=O)O)cc3)cc2C1=O,1.2%,0.5%,12.1%,-0.5%,-0.8,4.0%
CC(=O)Nc1ccc(S(=O)(=O)N[C@@H](C)C(=O)OCC(=O)c2ccc(Br)s2)cc1,x,-8.2%,-24.6%,-22.2%,14.2,-20.1%
Cc1nn(Cc2ccccc2Cl)c(C)c1NC(=O)c1ccn(C)n1,-1.7%,8.2µM*,-22.7%,11.6µM*,9.6,-0.4%
CCOC(=O)c1[nH]c(C)c(CCC(=O)Nc2c(C)cc(C)cc2C)c1C,x,u,-1.5%,20.6µM*,x,8.2%
C=CCC[C@@H](Cc1ccc(F)cc1)C(=O)O[C@H](CNC(=O)[C@@H](CC=C)CC(=O)N[C@H](CO)Cc1ccccc1)c1ccccc1,5.7%,-18.6%,3.3%,u,-1.6,u
COc1cc(Cn2c3ccc(NC(=O)CC(C)C(F)(F)F)cc3c(=O)n2C)ccc1F (configuration not stated),x,u,2.6%,16.4µM*,-14.2,-2.4%
CCOc1ccc(N(CCC#N)S(=O)(=O)c2ccc(OC)cc2)cc1,-0.5%,u,-11.3%,u,22.0,-16.3%
Cc1ccc(CNC(=O)CSCc2ccccc2)cc1,-3.0%,3.7%,23.2%,-3.6%,4.4,14.2%
COC(=O)c1ccc(/C=C(\C#N)C(=O)NC(C)c2ccccc2)cc1 (configuration not stated),-4.7%,9.2µM*,-42.8%,10.3µM*,-97.3*,-14.2%
COc1cc(OC)c2c(-c3cccc(/C=C/c4ccc(F)cc4)c3)cc(=O)oc2c1,-7.0%,20.6µM*,-23.6%,18.4µM*,2.7,-27.1%
CN(C)CCNc1ccc2nnn3c4ccc(O)cc4c(=O)c1c23,-2.8%,0.184µM*,-14.4%,0.184µM*,-53.2*,u
COc1ccc(CN(C)CC2CCCN(CCc3ccc(F)cc3)C2)c(OC)c1OC (configuration not stated),1.5%,23.1µM*,-35.0%,14.6µM*,x,u
COc1ccc(NS(=O)(=O)c2cn(C)c(=O)n(C)c2=O)cc1,3.1%,-4.7%,11.0%,18.3%,1.6,4.8%
CC(C)CN1C(=O)C(=O)N(CC(=O)NC(C)CCc2ccccc2)C1=O (configuration not stated),6.9%,-16.9%,0.8%,-31.6%,-16.8,-8.5%
C[C@H](NC(=O)[C@@H]1CCCN1C(=O)[C@@H]1CCCN1C(=O)c1ccc(Cl)cc1)c1ccccc1,x,-26.0%,x,u,11.4,x
O=C(CCS(=O)(=O)c1ccc(Cl)cc1)Nc1ccc(N2CCOCC2)cc1,1.0%,20.6µM*,5.8%,14.6µM*,25.2,-3.3%
NC(=S)N/N=C/c1ccc(-c2ccc(Cl)c(Cl)c2)o1,43.3%,23.1µM*,-34.5%,13µM*,20.8,u
COc1ccc2cc(C(=O)C3CCCN(C(=O)c4cnccn4)C3)ccc2c1 (configuration not stated),2.0%,u,1.0%,u,-10.7,-8.3%
CC(C)C[C@@H](CNCC(=O)[C@H](C)NC(=O)c1[nH]cnc1C(=O)N[C@H](CN)CC(C)C)NC(=O)c1nc[nH]c1C(=O)N[C@@H](C)C(=O)O,11.3%,-12.6%,-4.4%,-6.3%,13.0,2.1%
Cc1ccc(-c2nnn3c2nc(NCCc2ccccc2)c2ccccc23)cc1,x,1.9%,5.0%,-23.1%,x,7.8%
